In PubChem BioAssay (Tox21):
Values joined by “and” are separate entries in the source; they are usually repeats but may differ in a detail not shown here. Equal entries are not always repeated. Records with an inconclusive call do not appear. The source holds several records for some structures; these can differ, active in one and inactive in another. Active and inactive are the calls of the source. Unless noted, calls follow the shape of the dose curve; as a rule, active = well fitted curve in the direction sought with a large enough effect in the repeat runs; inconclusive = weak or mixed curves; inactive = no such curve, though single readings can be large; an effect the other way counts as inactive or inconclusive.

Key:
[1] = qHTS assay to identify small molecule agonists of the peroxisome proliferator-activated receptor delta (PPARd) signaling pathway - cell viability counter screen (AID 743211); also: nearly all actives have a fitted effect of over 55% in size; also: potency is read from the fitted curve at half-maximal effect
Summary of the method: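 Multiplexed format: after the 2 h room-temperature LiveBLAzer B/G FRET step, CellTiter-Glo was added to the same wells. Luminescence after 30 min gave cell viability; compound exposure was 17 h at 37C.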

[2] = molecular target: Peroxisome proliferator-activated receptor delta (Homo sapiens) (UniProt Q03181); experiment: qHTS assay to identify small molecule agonists of the peroxisome proliferator-activated receptor delta (PPARd) signaling pathway (AID 743212; calls by dose curve)
Summary of the method: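 HEK293H PPARd-bla cells; 5 h preincubation 37 C/5% CO2; compound (DMSO) 37 C; LiveBLAzer B/G FRET substrate 2 h RT; fluorescence intensity.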

[3] = qHTS assay to identify small molecule antagonists of the peroxisome proliferator-activated receptor delta (PPARd) signaling pathway - cell viability counter screen (AID 743213); also: nearly all actives have a fitted effect of over 50% in size; also: potency is read from the fitted curve at half-maximal effect
Summary of the method: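 CellTiter-Glo was added to PPARd-bla HEK293H wells following 17 h compound treatment in the presence of 300 nM L165041. Luminescence was recorded after 30 min at room temperature.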

[4] = molecular target: Peroxisome proliferator-activated receptor delta (Homo sapiens) (UniProt Q03181); experiment: qHTS assay to identify small molecule antagonists of the peroxisome proliferator-activated receptor delta (PPARd) signaling pathway (AID 743215; active = well fitted inhibition curve with a large enough effect in the signal ratio in the repeat runs, not every such curve was filed as active; the % refers to the signal ratio;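 also: cells stimulated with agonist L165041 at 300 nM final during compound exposure; series mostly up to about 62 µM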)
Summary of the method: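 PPARd-bla HEK293H cells (UAS-bla reporter) preincubated 5 h, then given compound plus 300 nM final L165041 agonist for 17 h at 37 C. Beta-lactamase activity read by LiveBLAzer B/G FRET substrate fluorescence after 2 h at room temperature.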

[5] = molecular target: Bile acid receptor (Homo sapiens) (UniProt Q96RI1); experiment: qHTS assay to identify small molecule antagonists of the farnesoid-X-receptor (FXR) signaling pathway (AID 743217; active = well fitted inhibition curve with a large enough effect in the signal ratio in the repeat runs, not every such curve was filed as active; the % refers to the signal ratio)
Summary of the method: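 FXR-UAS-bla HEK 293T cells (beta-lactamase reporter) given compound plus chenodeoxycholic acid (50 uM final), 16 h at 37C. LiveBLAzer B/G FRET substrate added for 2 h at room temperature; fluorescence read.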

[6] = qHTS assay to identify small molecule agonists of the farnesoid-X-receptor (FXR) signaling pathway - cell viability counter screen (AID 743218); also: nearly all actives have a fitted effect of over 45% in size
Summary of the method: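 FXR-UAS-bla HEK 293T cells exposed to compounds for 16 h at 37C. Cytotoxicity read in the same wells by CellTiter-Glo luminescence after 30 min at room temperature, following the beta-lactamase FRET read.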

[7] = molecular target: Bile acid receptor (Homo sapiens) (UniProt Q96RI1); experiment: qHTS assay to identify small molecule agonists of the farnesoid-X-receptor (FXR) signaling pathway (AID 743220; active = well fitted activation curve with a large enough effect in the signal ratio in the repeat runs, not every such curve was filed as active; the % refers to the signal ratio)
Summary of the method: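 Beta-lactamase reporter under UAS control in GeneBLAzer FXR HEK 293T cells (5000/well) measured with LiveBLAzer FRET substrate after 2 h at room temperature. Compound exposure lasted 16 h at 37C.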

[8] = molecular target: Vitamin D3 receptor (Homo sapiens) (UniProt P11473); experiment: qHTS assay to identify small molecule agonists of the vitamin D receptor (VDR) signaling pathway (AID 743222; calls by dose curve)
Summary of the method: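 VDR-bla cells plated 4 h at 37 C, then exposed to compounds for 16 h at 37 C. Beta-lactamase reporter activity measured by fluorescence after 2 h room-temperature loading with LiveBLAzer B/G FRET substrate.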

[9] = molecular target: Vitamin D3 receptor (Homo sapiens) (UniProt P11473); experiment: qHTS assay to identify small molecule antagonists of the vitamin D receptor (VDR) signaling pathway (AID 743223; active = well fitted inhibition curve with a large enough effect in the signal ratio in the repeat runs, not every such curve was filed as active; the % refers to the signal ratio)
Summary of the method: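 After VDR-bla cells are plated and left 4 h at 37C, DMSO-dissolved compounds and 3 nM (final) calcitriol agonist are added. Incubation continues 16 h at 37C; FRET beta-lactamase substrate then develops 2 h at room temperature.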

[10] = qHTS assay to identify small molecule agonists of the vitamin D receptor (VDR) signaling pathway - cell viability counter screen (AID 743224); also: nearly all actives have a fitted effect of over 50% in size; also: potency is read from the fitted curve at half-maximal effect
Summary of the method: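 VDR-bla cells, 4 h after plating, exposed to compounds for 16 h at 37C; viability then read in the same wells as CellTiter-Glo luminescence after 30 min at room temperature, following the bla FRET read.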

[11] = qHTS assay to identify small molecule antagonists of the vitamin D receptor (VDR) signaling pathway - cell viability counter screen (AID 743225); also: nearly all actives have a fitted effect of over 50% in size
Summary of the method: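 Cytotoxicity toward the VDR-bla HEK 293T line was scored by ATP-based CellTiter-Glo luminescence, read in the wells already used for the beta-lactamase readout after 16 h compound treatment under 3 nM 1-alpha,25-dihydroxyvitamin D3 stimulation.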

[12] = qHTS assay to identify small molecule agonists of the NFkB signaling pathway (AID 1159509; active = well fitted curve in the direction sought with a large enough effect in the signal ratio in the repeat runs, not every such curve was filed as active; the % refers to the signal ratio; also: series mostly up to about 61 µM)
Summary of the method: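 NFkB-bla ME-180 cells carry a beta-lactamase reporter under an NF-kB response element. They were plated overnight, then exposed to compounds for 5 h at 37 C. Read-out is LiveBLAzer FRET after 1.5 hr at room temperature (405 nm excitation; 460/530 nm emission).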

[13] = qHTS assay to identify small molecule agonists of the NFkB signaling pathway - cell viability counter screen (AID 1159515; calls by dose curve; also: nearly all actives have a fitted effect of over 55% in size; also: potency is read from the fitted curve at half-maximal effect)
Summary of the method: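 NFkB-bla ME-180 cells, 2,000/well, plated overnight at 37 C; compound added for 5 hr at 37 C. Viability read in the same wells as the bla reporter, by CellTiter-Glo luminescence after 30 min at room temperature.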

[14] = qHTS assay to identify small molecule agonists of the endoplasmic reticulum stress response signaling pathway (AID 1159516; active = well fitted activation curve with a large enough effect in the signal ratio in the repeat runs, not every such curve was filed as active; the % refers to the signal ratio)
Summary of the method: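 CellSensor ESRE-bla HeLa cells, 1,500 per well, plated overnight, then exposed to compounds for 5 hr at 37 C. Beta-lactamase reporter read with LiveBLAzer B/G FRET substrate after 2 hr at room temperature, 405 nm excitation, 460 and 530 nm emission.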

[15] = qHTS assay to identify small molecule agonists of the endoplasmic reticulum stress response signaling pathway - cell viability counter screen (AID 1159517; calls by dose curve;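 also: HeLa cells carrying an ER stress response element beta-lactamase reporter; series mostly up to about 61 µM; nearly all actives have a fitted effect of over 50% in size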)
Summary of the method: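 HeLa cells carrying an ESRE-driven beta-lactamase reporter receive compound for 5 hr at 37 C. Cell viability is then gauged with CellTiter-Glo by luminescence, 30 min at room temperature.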

[16] = qHTS assay to identify small molecule antagonists of the retinoid-related orphan receptor gamma (ROR-gamma) signaling pathway - cell viability counter screen (AID 1159520); also: nearly all actives have a fitted effect of over 50% in size
Summary of the method: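 Cytotoxicity was read from cellular ATP (CellTiter-Glo luminescence) after 16 hr at 37 C with 1 uM doxycycline induction. The inducer was added 2 hr after compound transfer to Tet-on ROR gamma CHO cells.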

[17] = molecular target: Nuclear receptor ROR-gamma (Homo sapiens) (UniProt P51449); experiment: qHTS assay to identify small molecule antagonists of the retinoid-related orphan receptor gamma (ROR-gamma) signaling pathway (AID 1159521; also: nearly all actives have a fitted effect of over 50% in size; also: potency is read from the fitted curve at half-maximal effect)
Summary of the method: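 Readout: ONE-Glo luciferase luminescence, 30 min at room temperature. System: Tet-on RORγ CHO, RORE-LUC. Sequence: compound 2 h, doxycycline 1 uM final, 16 h at 37 C.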

[18] = qHTS assay to identify small molecule agonists of the AP-1 signaling pathway (AID 1159526; calls by dose curve)
[19] = qHTS assay to identify small molecule antagonists of the farnesoid-X-receptor (FXR) signaling pathway - cell viability counter screen (AID 743221; active = well fitted cell-killing curve with a large enough effect in the repeat runs, not every such curve was filed as active; also: nearly all actives have a fitted effect of over 50% in size)
Summary of the method: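 CellTiter-Glo, 30 min RT, luminescence; same wells as the LiveBLAzer FRET read. Cells: FXR-UAS-bla HEK 293T. Treatment: compound with chenodeoxycholic acid 50 uM final, 16 h at 37 C.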

[20] = qHTS assay to identify small molecule agonists of the AP-1 signaling pathway - cell viability counter screen (AID 1159525; calls by dose curve; also: nearly all actives have a fitted effect of over 55% in size)
Summary of the method: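 Luminescent ATP readout (Cell Titer Glo, 30 min RT), normalised to DMSO and tetra n-octyl ammonium bromide controls. Cells were ME-180 AP-1-bla in 0.5% dialyzed FBS Opti-MEM, with a 5 h, 37 °C compound exposure.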

Measured: Potency

Chain of Peroxisome proliferator-activated receptor delta (Homo sapiens) (Q03181 whole entry, looked up): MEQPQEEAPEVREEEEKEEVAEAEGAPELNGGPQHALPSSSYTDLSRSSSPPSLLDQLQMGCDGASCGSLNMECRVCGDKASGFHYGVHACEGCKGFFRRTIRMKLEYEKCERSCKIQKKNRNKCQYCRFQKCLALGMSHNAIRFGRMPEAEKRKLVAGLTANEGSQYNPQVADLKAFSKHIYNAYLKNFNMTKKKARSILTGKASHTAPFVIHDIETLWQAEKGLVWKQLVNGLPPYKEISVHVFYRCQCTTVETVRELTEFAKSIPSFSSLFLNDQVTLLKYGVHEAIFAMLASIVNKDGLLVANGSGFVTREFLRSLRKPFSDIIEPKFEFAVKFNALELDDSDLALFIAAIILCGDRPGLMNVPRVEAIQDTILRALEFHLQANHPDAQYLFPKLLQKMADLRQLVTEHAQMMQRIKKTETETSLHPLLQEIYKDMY
Chain of Vitamin D3 receptor (Homo sapiens) (P11473 whole entry, looked up): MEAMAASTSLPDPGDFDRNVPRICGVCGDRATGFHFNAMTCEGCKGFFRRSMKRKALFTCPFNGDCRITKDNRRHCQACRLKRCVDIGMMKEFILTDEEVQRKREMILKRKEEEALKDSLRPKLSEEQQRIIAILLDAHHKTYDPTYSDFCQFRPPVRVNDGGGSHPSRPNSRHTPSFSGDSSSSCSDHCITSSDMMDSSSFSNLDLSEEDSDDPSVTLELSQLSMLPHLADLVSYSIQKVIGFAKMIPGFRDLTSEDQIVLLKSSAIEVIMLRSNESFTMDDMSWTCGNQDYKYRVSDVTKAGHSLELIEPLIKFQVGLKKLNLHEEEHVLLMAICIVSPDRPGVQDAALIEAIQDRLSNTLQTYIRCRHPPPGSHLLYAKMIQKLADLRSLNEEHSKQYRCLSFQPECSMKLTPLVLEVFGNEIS
Chain of Bile acid receptor (Homo sapiens) (Q96RI1 whole entry, looked up): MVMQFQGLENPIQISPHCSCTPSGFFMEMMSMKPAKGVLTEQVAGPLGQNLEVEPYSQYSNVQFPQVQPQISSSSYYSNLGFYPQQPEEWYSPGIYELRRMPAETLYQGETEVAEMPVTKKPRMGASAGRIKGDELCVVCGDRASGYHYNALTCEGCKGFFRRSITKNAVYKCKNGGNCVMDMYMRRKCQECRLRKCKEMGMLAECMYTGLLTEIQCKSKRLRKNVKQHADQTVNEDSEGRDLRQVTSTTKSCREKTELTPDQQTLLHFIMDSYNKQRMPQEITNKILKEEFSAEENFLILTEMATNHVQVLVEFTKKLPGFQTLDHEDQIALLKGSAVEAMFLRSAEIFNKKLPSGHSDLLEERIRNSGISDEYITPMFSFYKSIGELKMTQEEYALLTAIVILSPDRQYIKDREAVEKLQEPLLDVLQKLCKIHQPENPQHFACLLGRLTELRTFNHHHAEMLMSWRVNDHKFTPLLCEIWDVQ

CC(C)OC=O
52 µM (active) and inactive: [10]
not listed: [19] | [20]
inactive: all other assays above

CCCc1c(OCCCCc2nn[nH]n2)ccc(C(C)=O)c1O
not listed: [2] | [9] | [20]
inactive: all other assays above

C#C[C@]1(O)CC[C@H]2[C@@H]3CCc4cc(OC)ccc4[C@H]3CC[C@@]21C
not listed: [1] | [18] | [20]
inactive: all other assays above

CCC(C)c1ccccc1O (configuration not stated)
not listed: [5] | [7] | [20]
inactive: all other assays above

O=CCc1ccccc1
not listed: [2] | [4] | [20]
inactive: all other assays above

CC(C)OC(=O)C(C)(C)Oc1ccc(C(=O)c2ccc(Cl)cc2)cc1
13.8 µM (active) and inactive: [10]
49 µM (active) and inactive: [3]
active: [1] 54.9 µM | [17] 68.6 µM
not listed: [4]
inactive: all other assays above

CCCCCCCCCCCO
inactive and 43.6 µM (active): [1]
inactive and 49 µM (active): [10] | [13]
not listed: [2] | [5]
inactive: all other assays above

CCOCCOCCO
not listed: [5] | [7] | [8] | [9] | [19]
inactive: all other assays above

COc1ccccc1/C=C/C=O
not listed: [19]
inactive: all other assays above

COc1ccc(OC)c(C(O)CNC(=O)CN)c1 (configuration not stated)
not listed: [1]
inactive: all other assays above

O=[N+]([O-])c1ccc2c(c1)Cc1ccccc1-2
not listed: [1] | [5] | [7] | [8] | [9] | [20]
inactive: all other assays above

CN1C(C(=O)Nc2ccccn2)=C(O)c2ccccc2S1(=O)=O
not listed: [20]
inactive: all other assays above

CC1=CCC(C(C)(C)O)CC1 (configuration not stated)
not listed: [1] | [17]
inactive: all other assays above

CC1=CC2C3CC(C=C3C)C2C1 (configuration not stated)
not listed: [1] | [5] | [7] | [9] | [20]
inactive: all other assays above
